Experimental data from PubChem BioAssay (Tox21).
Values joined by “and” are separate entries in the source; they are usually repeats but may differ in a detail not shown here. Identical values can stand only once. Records with an inconclusive call do not appear. Some compounds were tested as several samples or in several runs, with calls that do not always agree. Active and inactive are the calls of the source. Unless noted, calls follow the shape of the dose curve; as a rule, active = well fitted curve in the direction sought with a large enough effect in the repeat runs; inconclusive = weak or mixed curves; inactive = no such curve, though single readings can be large; an effect the other way counts as inactive or inconclusive.

Key:
[1] = qHTS assay to identify small molecule antagonists of the glucocorticoid receptor (GR) signaling pathway - cell viability counter screen (AID 720693); also: nearly all actives have a fitted effect of over 55% in size; also: potency is read from the fitted curve at half-maximal effect
[2] = qHTS assay for identifying genotoxic compounds that show differential cytotoxicity against isogenic chicken DT40 cell lines with known DNA damage response pathways - wild type cell line (AID 743012); also: nearly all actives have a fitted effect of over 60% in size; also: potency is read from the fitted curve at half-maximal effect
How it was run: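 Endpoint: CellTiter-Glo luminescence, 30 min RT. Cells: wild type DT40, 300/well. Exposure: compounds in DMSO, 40 h, 37 C/5% CO2, after ~0.5 h pre-incubation.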

[3] = qHTS assay for identifying genotoxic compounds that show differential cytotoxicity against isogenic chicken DT40 cell lines with known DNA damage response pathways - Rev3 mutant cell line (AID 743014); also: nearly all actives have a fitted effect of over 55% in size; also: potency is read from the fitted curve at half-maximal effect
[4] = qHTS assay for identifying genotoxic compounds that show differential cytotoxicity against isogenic chicken DT40 cell lines with known DNA damage response pathways - Rad54/Ku70 mutant cell line (AID 743015); also: nearly all actives have a fitted effect of over 60% in size; also: potency is read from the fitted curve at half-maximal effect
[5] = qHTS assay to identify small molecule antagonists of the androgen receptor (AR) signaling pathway - cell viability counter screen (AID 743033; also: nearly all actives have a fitted effect of over 45% in size; also: potency is read from the fitted curve at half-maximal effect)
[6] = qHTS assay to identify small molecule antagonists of the androgen receptor (AR) signaling pathway using the MDA cell line - cell viability counter screen (AID 743041; also: nearly all actives have a fitted effect of over 45% in size; also: potency is read from the fitted curve at half-maximal effect)
How it was run: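 Viability read by CellTiter-Fluor fluorescence in the same wells as the antagonist screen, added after 15.5 h of a 16 h, 37C exposure. Human breast carcinoma MDA-kb2 AR-luc cells, compounds co-dosed with agonist R1881.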

[7] = molecular target: Androgen receptor (Homo sapiens) (UniProt P10275); test: qHTS assay to identify small molecule antagonists of the androgen receptor (AR) signaling pathway (AID 743035; active = well fitted inhibition curve with a large enough effect in the signal ratio in the repeat runs, not every such curve was filed as active; the % refers to the signal ratio)
How it was run: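 R1881 agonist challenge of a HEK293 UAS-beta-lactamase AR reporter line in the presence of compound (16 h, 37C); signal taken as FRET fluorescence after 2 h with LiveBLAzer B/G substrate at room temperature.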

[8] = molecular target: Androgen receptor (Homo sapiens) (UniProt P10275); test: qHTS assay to identify small molecule agonists of the androgen receptor (AR) signaling pathway using the MDA cell line (AID 743040; also: nearly all actives have a fitted effect of over 20% in size; also: potency is read from the fitted curve at half-maximal effect)
How it was run: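 Luciferase agonist assay: 16 h compound exposure at 37C without CO2 in MDA-kb2 AR-luc cells, whose MMTV promoter responds to both AR and GR. Luminescence measured after 30 min room-temperature incubation with ONE-Glo.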

[9] = qHTS assay to identify small molecule antagonists of the thyroid receptor (TR) signaling pathway - cell viability counter screen (AID 743064); also: nearly all actives have a fitted effect of over 50% in size; also: potency is read from the fitted curve at half-maximal effect
How it was run: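 Plate GH3.TRE-Luc cells; incubate 4 h at 37 °C; add compound, then T3 to 1 nM final; incubate 23.5 h; add CellTiter-Fluor; incubate 30 min at 37 °C, 5% CO2; read fluorescence.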

[10] = molecular target: Androgen receptor (Homo sapiens) (UniProt P10275); test: qHTS assay to identify small molecule antagonists of the androgen receptor (AR) signaling pathway using the MDA cell line (AID 743042; also: nearly all actives have a fitted effect of over 55% in size)
How it was run: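 Antagonist mode: compounds plus R1881 agonist added to MDA-kb2 AR-luc cells, incubated 16 h at 37C. Luciferase reporter luminescence quantified, with multiplexed CellTiter-Fluor readout for cell viability.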

Measured: Potency

Chain of Androgen receptor (Homo sapiens) (P10275 whole entry, looked up): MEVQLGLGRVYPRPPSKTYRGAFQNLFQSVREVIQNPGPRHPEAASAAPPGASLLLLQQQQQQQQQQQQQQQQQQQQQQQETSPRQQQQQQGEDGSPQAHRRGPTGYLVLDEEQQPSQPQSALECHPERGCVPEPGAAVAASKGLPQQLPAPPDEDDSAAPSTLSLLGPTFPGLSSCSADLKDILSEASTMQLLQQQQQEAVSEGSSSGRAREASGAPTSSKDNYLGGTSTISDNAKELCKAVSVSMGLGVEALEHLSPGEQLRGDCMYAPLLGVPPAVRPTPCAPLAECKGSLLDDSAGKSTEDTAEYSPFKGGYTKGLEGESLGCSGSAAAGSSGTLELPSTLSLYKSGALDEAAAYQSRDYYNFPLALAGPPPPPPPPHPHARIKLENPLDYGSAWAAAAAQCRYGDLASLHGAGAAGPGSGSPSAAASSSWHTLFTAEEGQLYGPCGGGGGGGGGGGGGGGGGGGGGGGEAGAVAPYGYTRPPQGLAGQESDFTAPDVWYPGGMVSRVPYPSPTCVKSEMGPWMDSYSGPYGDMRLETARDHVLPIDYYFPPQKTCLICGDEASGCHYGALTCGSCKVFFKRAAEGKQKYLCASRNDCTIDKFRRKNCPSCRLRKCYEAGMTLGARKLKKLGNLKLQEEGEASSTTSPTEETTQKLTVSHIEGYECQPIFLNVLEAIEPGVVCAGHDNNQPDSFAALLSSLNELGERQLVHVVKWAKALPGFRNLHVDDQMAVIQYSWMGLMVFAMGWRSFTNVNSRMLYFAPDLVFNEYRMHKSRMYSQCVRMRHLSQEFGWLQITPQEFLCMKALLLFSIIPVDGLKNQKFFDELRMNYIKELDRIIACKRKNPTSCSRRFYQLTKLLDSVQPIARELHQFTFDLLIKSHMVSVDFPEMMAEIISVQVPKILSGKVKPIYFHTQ

C#CCOC(C(=O)OCCN(C)C)(c1ccccc1)c1ccccc1
inactive: [1] | [2] | [3] | [4] | [5] | [6]

CCOC(=O)CBr
inactive: [1] | [2] | [3] | [4] | [5] | [6]

CCCCN(N=O)C(=N)N[N+](=O)[O-]
active: [2] 17.6 µM | [3] 1.57 µM | [4] 2.79 µM | [9] 62.4 µM
not listed: [10]
inactive: all other assays above

CC1CC(CC2CCC(N)C(C)C2)CCC1N (configuration not stated)
active: [2] 7.82 µM | [3] 2.47 µM | [4] 9.85 µM | [6] 31.1 µM
inactive: [1] | [5] | [8]

O=NN1CCCCCC1
not listed: [10]
inactive: all other assays above

O=S(=O)(O)C(F)(F)C(F)(F)C(F)(F)C(F)(F)F
inactive: [1]

CC(=O)NC1CCSC1=O (configuration not stated)
not listed: [10]
inactive: all other assays above

O=Cc1ccc2c(c1)OCO2
not listed: [7] | [8] | [10]
inactive: all other assays above

O=C(O)C(F)(F)C(F)(F)C(F)(F)C(F)(F)C(F)(F)C(F)(F)C(F)(F)C(F)(F)C(F)(F)F
inactive: [1] | [2] | [3] | [4] | [5] | [6]

COP(=S)(OC)Oc1cc(Cl)c(I)cc1Cl
not listed: [7] | [10]
inactive: all other assays above

COP(=S)(OC)Oc1ccc([N+](=O)[O-])cc1Cl
not listed: [6] | [7] | [10]
inactive: all other assays above

Cc1ccc2ccccc2c1
not listed: [10]
inactive: all other assays above

COc1cc(CC(C)N)cc2c1OCO2 (configuration not stated)
inactive: [1] | [2] | [3] | [4] | [5] | [6]

O=[N+]([O-])C(Br)(CO)CO
inactive: [1] | [5] | [8] | [6]
active: [2] 8.41 µM and 6.11 µM | [3] 18.8 µM and 7.7 µM | [4] 26.6 µM and 12.2 µM | [9] 23.7 µM and 21.7 µM

C=CCOC(C)=O
not listed: [10]
inactive: all other assays above

Brc1ccccc1
not listed: [10]
inactive: all other assays above

CCCCCCCCCCOC(=O)c1ccccc1C(=O)OCCCCCCCCCC
not listed: [7] | [10]
inactive: all other assays above

C/C(=C\c1ccccc1)[N+](=O)[O-]
active: [1] 17.4 µM | [2] 5.45 µM | [3] 4.33 µM | [4] 4.33 µM | [5] 24.5 µM | [9] 13.7 µM
inactive: [8]

Cl/C=C\C[N+]12CN3CN(CN(C3)C1)C2
active: [2] 48.6 µM | [3] 30.6 µM | [4] 43.3 µM
not listed: [7]
inactive: all other assays above

O=C(C(Cl)(Cl)Cl)C(Cl)(Cl)Cl
not listed: [10]
inactive: all other assays above

COC(=O)C(C)N(C(=O)Cc1ccccc1)c1c(C)cccc1C (configuration not stated)
active: [2] 8.63 µM | [3] 9.69 µM | [4] 15.4 µM
not listed: [7] | [10]
inactive: all other assays above

CCCCc1c(C)nc(NCC)nc1OS(=O)(=O)N(C)C
inactive: [1] | [5] | [6]
active: [2] 15.4 µM | [3] 19.3 µM | [4] 15.4 µM

C/C=C/C=O
not listed: [7] | [8] | [10]
inactive: all other assays above

Cc1ccccc1C(=O)Nc1cccc(OC(C)C)c1
active: [2] 48.6 µM | [3] 30.6 µM | [4] 48.6 µM
not listed: [7]
inactive: all other assays above

BrCCCCBr
inactive: [1] | [2] | [3] | [4] | [5] | [6]

Cc1ccc(-c2c(Cl)nc(C#N)n2S(=O)(=O)N(C)C)cc1
active: [2] 61.1 µM | [3] 61.1 µM | [4] 61.1 µM | [5] 43.6 µM | [9] 54.4 µM
inactive: [1] | [8]

CN1[C@@H]2CC[C@H]1CC(OC(=O)c1cc(Cl)cc(Cl)c1)C2 (some centres not stated)
inactive: [1] | [5] | [6]
active: [2] 3.76 µM | [3] 2.98 µM | [4] 5.96 µM

S=C=NCc1ccccc1
not listed: [7] | [10]
inactive: all other assays above

CC(c1ccc(O)cc1)(c1ccc(O)cc1)c1ccc(O)cc1
inactive: [1] | [5] | [6]
active: [2] 27.3 µM | [3] 38.6 µM | [4] 54.5 µM

CCOP(=O)(OCC)O/C(=C/Cl)c1ccc(Cl)cc1Cl
active: [2] 11.9 µM and 15.4 µM | [3] 23.7 µM and 27.3 µM | [4] 23.7 µM and 27.3 µM
inactive: [1] | [5] | [6]

CCOP(=O)(OCC)SCCSCC
inactive: [1] | [2] | [3] | [4] | [5] | [6]

BrCC(Br)C1CCC(Br)C(Br)C1 (configuration not stated)
active: [8] 1.36 µM | [9] 68.2 µM
not listed: [10]
inactive: all other assays above

CCOP(=S)(OCC)SCn1nnc2ccccc2c1=O
active: [2] 7.7 µM | [3] 7.7 µM | [4] 9.69 µM | [5] 24.5 µM | [6] 61.1 µM
inactive: [1]

NCC(CC(=O)O)c1ccc(Cl)cc1 (configuration not stated)
not listed: [7] | [8] | [10]
inactive: all other assays above

CCC(Cl)CCl (configuration not stated)
not listed: [7] | [8] | [10]
inactive: all other assays above

CC(C)(Cl)[N+](=O)[O-]
not listed: [7] | [8] | [10]
inactive: all other assays above

CC1C(=O)C[C@]2(C(C)C)C[C@H]12 (some centres not stated)
not listed: [7] | [8] | [10]
inactive: all other assays above

CCCCCCCCOC(=O)c1ccc(C(=O)OCCCCCCCC)c(C(=O)OCCCCCCCC)c1
not listed: [7] | [8] | [10]
inactive: all other assays above

O=C1CN=C(c2ccccc2)c2cc(Cl)ccc2N1CC1CC1
active: [2] 18.8 µM | [3] 29.8 µM and 64.2 µM | [4] 26.6 µM
inactive: [1] | [5] | [6] | [9]

CN(N=O)c1ccc([N+](=O)[O-])cc1
not listed: [7] | [8] | [10]
inactive: all other assays above

C=CC(=O)OC
not listed: [7] | [8] | [10]
inactive: all other assays above

CC(O)(CS(=O)(=O)c1ccc(F)cc1)C(=O)Nc1ccc(C#N)c(C(F)(F)F)c1 (configuration not stated)
active: [2] 26.6 µM | [3] 10.6 µM and 28.3 µM | [4] 23.7 µM and 28.3 µM
inactive: [1] | [5] | [6] | [9]

Cc1ccc(N)cc1C
not listed: [7] | [8] | [10]
inactive: all other assays above

CCOP(=O)(OCC)Oc1ccc([N+](=O)[O-])cc1
not listed: [7] | [8] | [10]
inactive: all other assays above

CCC(Br)(CC)C(=O)NC(N)=O
active: [3] 54.5 µM
not listed: [7] | [8] | [10]
inactive: all other assays above

CCOc1nc(F)cc2nc(S(=O)(=O)Nc3c(Cl)cccc3Cl)nn12
not listed: [7] | [8] | [10]
inactive: all other assays above

CCCN(CCCl)c1c([N+](=O)[O-])cc(C(F)(F)F)cc1[N+](=O)[O-]
not listed: [7] | [8] | [10]
inactive: all other assays above

C=CC(=O)OCC(C)C
not listed: [7] | [8] | [10]
inactive: all other assays above

Cn1sc(Cl)cc1=O
inactive: [1] | [5] | [6]
inactive and 54.5 µM (active): [4]
inactive and 19.3 µM (active): [2]
inactive and 21.7 µM (active): [3]
active: [9] 68.6 µM

O=C(O)COc1ccc(Cl)cc1
not listed: [7] | [8] | [10]
inactive: all other assays above

O=[Se]=O
inactive: [1] | [5] | [9]
active: [2] 0.541 µM | [3] 0.341 µM | [4] 0.242 µM | [6] 19.2 µM

O=C(CBr)OCc1ccccc1
not listed: [7] | [8] | [10]
inactive: all other assays above

CCBr
not listed: [7] | [8] | [10]
inactive: all other assays above

CCn1cc[n+](C)c1
not listed: [7] | [8] | [10]
inactive: all other assays above

COC(=O)C(Cl)C(=O)OC
not listed: [7] | [8] | [10]
inactive: all other assays above

O=C(O)C(F)(F)C(F)(F)C(F)(F)C(F)(F)C(F)(F)C(F)(F)C(F)(F)C(F)(F)C(F)(F)C(F)(F)F
not listed: [7] | [8] | [10]
inactive: all other assays above

ClCCCCBr
not listed: [7] | [8] | [10]
inactive: all other assays above
